Three compounds from PubChem BioAssay AID651564 (Sanford-Burnham Center for Chemical Genomics, 2012) can be followed below.

Some of the results follow. Values without a mark were called inactive. The source made the active and inactive calls. No stated cut-off is given here; in the data, active means IC50 below about 80 µM; inactive means the rest. Where only a bound is given, the exact number is not on record here.

This assay in a line: fluorescent counter-screen in isolated mitochondria, dose response, counter-screen for MPTP inhibitor project, biochemical, fluorescence, uHTS hits (AID 651564). To be noted: isolated mitochondria counterscreen, fluorescence read-out.
For orientation: IC50 means the concentration that gives 50% inhibition. Regarding `COc1ccc(C2NCc3ccc4c(c3-n3cccc32)OCO4)cc1OC` (stereo not drawn), the IC50 was over 80 µM.
On to `CC(Cc1ccccc1)NCCC(c1ccccc1)c1ccccc1` (stereo not drawn), for which the half-maximal inhibitory concentration (IC50) is 18.7 µM (active).
For `O=Cc1cn(Cc2ccc(F)cc2Cl)c2ccccc12` the value was 22.6 µM (active).
